# Reference: the supplement of paper PMC4206461
# Unmarked numbers belong to inactive results.
# Test system: Pseudomonas aeruginosa PA14 wild type
# Experiment: respiration area under curve with compound as sole nitrogen source, 24 h (OmniLog AUC (arbitrary units)); higher = more respiration / better utilisation as nitrogen source, active = 2000 or more
# Procedure: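 Biolog Phenotype MicroArray plates PM6-PM8: each di/tripeptide is the sole nitrogen source (IF-0 medium with succinate/ferric citrate and dye mix A). Tetrazolium reduction was read in the OmniLog every 15 min for 24 h at 37°C and summarised as area under the respiration curve (arbitrary units). The paper counts values below 2000 as no respiration and above 8000 as solid respiration. Replicate datasets are averaged.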
row,Structure (SMILES),respiration area under curve
1,N[C@@H](CCC(=O)O)C(=O)N[C@@H](Cc1ccc(O)cc1)C(=O)O (plate: PM6),1140
2,NC(N)=NCCC[C@H](N)C(=O)N[C@@H](Cc1ccc(O)cc1)C(=O)O (plate: PM6),9840 (active)
3,C[C@H](NC(=O)[C@@H](N)[C@@H](C)O)C(=O)O (plate: PM7),10500 (active)
4,N[C@@H](Cc1ccc(O)cc1)C(=O)N[C@@H](CCC(=O)O)C(=O)O (plate: PM7),4890 (active)
5,C[C@H](NC(=O)[C@@H](N)Cc1c[nH]c2ccccc12)C(=O)O (plate: PM7),5630 (active)
6,NC(=O)C[C@H](NC(=O)[C@@H](N)CO)C(=O)O (plate: PM8),12500 (active)
7,C[C@H](NC(=O)[C@@H]1CCCN1)C(=O)O (plate: PM7),8890 (active)
8,C[C@@H](O)[C@H](N)C(=O)N[C@@H](CCCN=C(N)N)C(=O)O (plate: PM7),15400 (active)
9,O=C(O)CC(NC(=O)C1CCCN1)C(=O)O (stereo not given) (plate: PM7),4460 (active)
10,CC(C)[C@H](N)C(=O)N[C@@H](CCC(N)=O)C(=O)O (plate: PM8),9290 (active)
11,N[C@@H](Cc1ccccc1)C(=O)N[C@@H](Cc1c[nH]c2ccccc12)C(=O)O (plate: PM7),524
12,CC(C)[C@H](NC(=O)[C@@H](N)CCC(=O)O)C(=O)O (plate: PM6),5390 (active)
13,CSCCC(NC(=O)C(N)C(C)C)C(=O)O (stereo not given) (plate: PM8),4440 (active)
14,N[C@@H](CC(=O)O)C(=O)N[C@@H](CCC(=O)O)C(=O)O (plate: PM6),291
15,CC(C)C[C@H](N)C(=O)N[C@@H](CCCN=C(N)N)C(=O)O (plate: PM6),10200 (active)
16,N[C@@H](Cc1ccccc1)C(=O)N[C@@H](Cc1ccccc1)C(=O)O (plate: PM7),5220 (active)
17,CC[C@H](C)[C@H](NC(=O)[C@H](C)N)C(=O)O (plate: PM8),9130 (active)
18,CC(C)C[C@H](N)C(=O)N[C@@H](CO)C(=O)O (plate: PM7),13500 (active)
19,CC(C)[C@H](N)C(=O)N[C@@H](CC(=O)O)C(=O)O (plate: PM7),8160 (active)
20,CC[C@H](C)[C@H](NC(=O)[C@@H](N)Cc1ccccc1)C(=O)O (plate: PM7),8390 (active)

row,Structure (SMILES),respiration area under curve
1,CSCC[C@H](N)C(=O)N[C@@H](CCC(=O)O)C(=O)O (plate: PM7),1960
2,C[C@H](N)C(=O)N[C@@H](CC(N)=O)C(=O)O (plate: PM6),8960 (active)
3,NCC(=O)N[C@@H](CCCN=C(N)N)C(=O)O (plate: PM6),8640 (active)
4,CC(C)C[C@H](N)C(=O)N[C@@H](CC(N)=O)C(=O)O (plate: PM8),12400 (active)
5,C[C@H](N)C(=O)N[C@@H](CCC(N)=O)C(=O)O (plate: PM8),11600 (active)
6,N[C@@H](CCC(=O)O)C(=O)N[C@@H](Cc1c[nH]c2ccccc12)C(=O)O (plate: PM6),2740 (active)
7,C[C@H](N)C(=O)N[C@@H](Cc1ccc(O)cc1)C(=O)O (plate: PM6),6830 (active)
8,CSCC[C@H](N)C(=O)N[C@@H](Cc1ccccc1)C(=O)O (plate: PM7),1400
9,NC(N)=NCCC[C@H](N)C(=O)N[C@@H](CCC(=O)O)C(=O)O (plate: PM6),9830 (active)
10,CC[C@H](C)[C@H](N)C(=O)N[C@@H](CCC(N)=O)C(=O)O (plate: PM6),7450 (active)
11,CC(NC(=O)C(N)CC(=O)O)C(=O)O (stereo not given) (plate: PM8),8830 (active)
12,CSCC[C@H](N)C(=O)N[C@@H](CC(C)C)C(=O)O (plate: PM7),2580 (active)
13,CC[C@H](C)[C@H](N)C(=O)NCC(=O)O (plate: PM6),4940 (active)
14,CCC(C)C(N)C(=O)NC(CC(N)=O)C(=O)O (stereo not given) (plate: PM8),9360 (active)
15,CC(C)C[C@@H](N)C(=O)NCC(=O)O (plate: PM8),0.4
16,CSCCC(NC(=O)C(N)CC(C)C)C(=O)O (stereo not given) (plate: PM6),3040 (active)
17,CC[C@H](C)[C@H](N)C(=O)N[C@@H](CCCN=C(N)N)C(=O)O (plate: PM6),9480 (active)
18,C[C@H](NC(=O)CN)C(=O)O (plate: PM6),4610 (active)
19,C[C@H](N)C(=O)N[C@@H](CCC(=O)O)C(=O)O (plate: PM6),7840 (active)
20,CC[C@H](C)[C@H](N)C(=O)N[C@@H](CC(C)C)C(=O)O (plate: PM8),6290 (active)
